In ChEMBL document CHEMBL4513216, “Probing the Open Global Health Chemical Diversity Library for Multistage-Active Starting Points for Next-Generation Antimalarials” (ACS Infect Dis, 2020):
About 2,100 (3.2%) of roughly 65,000 compounds showed an effect of 50% or more. The median lay at about -52%. This excerpt belongs to a sample that is enriched for strong results.

tested on: Plasmodium falciparum; experiment: Screen against P. falciparum Asexual Blood Stage (ABS), at 5uM; type: functional, Dd2; details: tested at 5 uM

Point of comparison: `COCC(=O)N1CCC(C(=O)c2cc(C)cnc2N)CC1`, INHIBITION -65.6%. Against it:
- c1ccc(CN2Cc3nccn3CC(Cn3cccn3)C2)nc1 (configuration not stated) — higher, -16.2%
- CCN(CC)Cc1cn2c(n1)CN(C(=O)Cc1ccsc1)CC2 — higher, -53.3%
- Cc1cc(N(Cc2cccs2)C2CC2)n2nc(C(F)(F)F)nc2n1 — higher, 67.3%
- Cc1cc(N(Cc2ccccn2)C2CC2)n2nc(C(F)(F)F)nc2n1 — higher, -61.2%
- Cc1cc(N(Cc2ccccc2F)C2CC2)n2nc(C(F)(F)F)nc2n1 — higher, 4%
- CC1c2ncc(Cn3cccn3)n2CCN1Cc1ccccn1 (configuration not stated) — lower, -88.5%
- Cc1nnc2n1CCN(C(C(=O)NC1CC1)c1ccc(F)cc1)C2 (configuration not stated) — lower, -127%
- CCN1CCN(CCNC(=O)c2ccn(-c3ccc(F)cc3)n2)CC1 — higher, -11.4%
- NC(=O)CC1CCN(C(=O)c2cccn2Cc2cccs2)CC1 — lower, -68.7%
- CN1[C@@H](C(=O)NCC2CC2)C[C@@H]2CN(Cc3ccco3)C[C@@H]21 — lower, -99%
- COc1ncccc1CN1C[C@H]2C[C@@H](C(=O)NCC3CC3)N(C)[C@H]2C1 — higher, 51.2%
- CN1[C@@H](C(=O)NCC2CC2)C[C@@H]2CN(Cc3ccoc3)C[C@@H]21 — higher, 30.4%
- CCOc1ccc(C(=O)N2CCCC2c2c(C)nn(C)c2Cl)cn1 (configuration not stated) — higher, -37.6%
- CCS(=O)(=O)N1CCC2(CCN(Cc3cccc(OC)c3)CC2)CC1 — higher, 68.4%
- COc1cccc(CN2CCC3(CC2)CCN(c2ncc(C)cn2)C3)c1 — lower, -73.3%
- COc1cccc(CN2CCC3(CC2)CCN(c2ncccn2)C3)c1 — higher, 0.0663%
- NC(=O)C1CCCN1Cc1cccc(NC(=O)c2cc(Cl)cc(Cl)c2)c1 (configuration not stated) — higher, -51%
- Fc1ccc(CN2CCCCC2Cn2cncn2)c2ncccc12 (configuration not stated) — higher, 65.8%
- Clc1ccc2cccnc2c1CN1CCCCC1Cn1cncn1 (configuration not stated) — higher, 48.2%
- Fc1ccc(CN2CCCC2Cn2cncn2)c2ncccc12 (configuration not stated) — higher, 13.9%
- Clc1cc(CN2CCCC2Cn2cncn2)c2ncccc2c1 (configuration not stated) — higher, 2.88%
- N#Cc1ccc(F)c(CN2CCCC2Cn2cccn2)c1 (configuration not stated) — higher, -15.1%
- N#Cc1ccc(CN2CCCC2Cn2cccn2)c(F)c1 (configuration not stated) — lower, -129%
- Clc1cc(CN2CCCC(Cn3cncn3)C2)c2ncccc2c1 (configuration not stated) — higher, 39.2%
- Clc1ccc2cccnc2c1CN1CCCC1Cn1cncn1 (configuration not stated) — higher, 53.7%
- Fc1ccc(CN2CCCC2Cn2cccn2)c2ncccc12 (configuration not stated) — higher, 59.1%
- Fc1ccc(CN2CCCC(Cn3cncn3)C2)c2ncccc12 (configuration not stated) — higher, -1.08%
- Clc1ccc(CN2CCCCC2Cn2cncn2)c2ncccc12 (configuration not stated) — higher, 17.8%
- Clc1ccc(CN2CCCC(Cn3cncn3)C2)c2ncccc12 (configuration not stated) — higher, 64.6%
- CC1=Nc2c(c(=O)[nH]n2C(C)C)C(c2ccc3nccnc3c2)S1 (configuration not stated) — lower, -82.6%
- Cc1ccc(N2CCCC(NCc3ccccn3)C2)nn1 (configuration not stated) — lower, -71.8%
- O=C(c1ccccc1)N1CCN(CC(O)c2ccc(F)cc2)CC1 (configuration not stated) — lower, -120%
- O=C(CN1CCCC1Cn1cncn1)Nc1ccc(Cl)cn1 (configuration not stated) — lower, -112%
- Cc1cc(N2CCN(C(=O)c3cc(Cl)c[nH]3)CC2)nc(C)n1 — higher, -19.7%
- Cc1cc(N2CCN(C(=O)c3cc(Cl)c[nH]3)CC2)nc(C(C)C)n1 — higher, 13%
- Cc1cc(N2CCN(C(=O)c3cc(Cl)c[nH]3)CC2)nc(N)n1 — higher, 69.8%
- COc1ccc(CC2(CO)CCN(c3cc(C(N)=O)ccn3)CC2)cc1 — lower, -129%
- COc1ccc(-n2cnnc2SCC(=O)NC(C)C)cn1 — higher, -44.5%
- CS(=O)(=O)N1CCC2(CCN(C(=O)c3cccnc3)CC2)C1 — higher, -35.5%
- COCC(=O)NCC1CCCN(Cc2cc3ccccc3[nH]2)C1 (configuration not stated) — higher, -18.1%
- COC(=O)c1cccc(C(=O)N(CCC#N)CC(C)(C)C)c1 — higher, -61.6%
- Cc1csc(Nc2cc(C3CN(C(C)C)C3)nc(C)n2)n1 — higher, -3.32%
- Cc1nc(Nc2nccs2)cc(C2CN(C(C)C)C2)n1 — higher, 59.7%
- Cc1nc(Nc2cnccn2)cc(C2CN(C(C)C)C2)n1 — lower, -131%
- Cc1cccc(CN2CCOC(C)(C(=O)N3CCOCC3)C2)n1 (configuration not stated) — higher, -28.9%
- NC(=O)c1cc(C2CCCN(CCOc3ccc(F)cc3)C2)n[nH]1 (configuration not stated) — higher, 52.4%
- NC(=O)c1cc(C2CCCN(CCCOc3ccc(F)cc3)C2)n[nH]1 (configuration not stated) — lower, -96.5%
- Cc1ccc(OCCN2CCCC(c3cc(C(N)=O)[nH]n3)C2)cc1 (configuration not stated) — lower, -109%
- COC(=O)c1cccnc1N1CCC(Oc2cccc(F)c2)CC1 — higher, -23.9%
- CC(C)NC(=O)N1CC[C@@H](N(C)C)[C@@H]1Cc1ccccc1 — higher, 16.7%
- CN(C)[C@@H]1CCN(S(C)(=O)=O)[C@H]1Cc1ccccc1 — higher, 19.4%
- CN(C)[C@@H]1CCN(S(=O)(=O)c2cn(C)cn2)[C@H]1Cc1cccnc1 — higher, -57.5%
- CC(C)N(C)[C@@H]1CCN(S(C)(=O)=O)[C@H]1Cc1ccccc1 — higher, 54.9%
- CC(C)N(C)[C@@H]1CCN(Cc2ccoc2)[C@H]1Cc1ccccc1 — higher, 13.7%
- CN(C)[C@@H]1CCN(S(=O)(=O)C2CC2)[C@H]1Cc1ccccc1 — higher, 64.9%
- CCOc1nnc(CN2CCN(CCOC)C(C)C2)s1 (configuration not stated) — higher, 1.7%
- Cc1cc(C(=O)N(C)Cc2cnn(C)c2C)n(C)n1 — lower, -72.2%
- Cc1cccc(C(C)C)c1NC(=O)CN(C)C(C)c1nccs1 (configuration not stated) — higher, 10.7%
- Cc1nnc(C2CCN(C(=O)c3ccc4nccnc4c3)CC2)s1 — higher, -22.7%
- NCC1CCCCN1C(=O)Cc1ccc(F)c(F)c1 (configuration not stated) — higher, 9.77%
- CSc1nccc(N2CCC3(CCCN(Cc4ccc(F)cc4)C3)C2)n1 (configuration not stated) — higher, 2.13%
- CSc1nccc(N2CCC3(CCCN(CCc4ccccc4)C3)C2)n1 (configuration not stated) — higher, 50.1%
- CSc1nccc(N2CCC3(CCCN(Cc4cccc(C)c4)C3)C2)n1 (configuration not stated) — higher, 27.2%
- CCN(CC)S(=O)(=O)N1C[C@@H](O)[C@H](Oc2cccc(F)c2)C1 — higher, -6.79%
- O=S(=O)(Cc1ccc(F)cc1)NCc1nnc2n1CCC2 — lower, -90.9%
- FC(F)(F)c1nc(NC2CCCCC2)c2ccccc2n1 — higher, -10.5%
